Bioassay records deposited in PubChem BioAssay by National Center for Advancing Translational Sciences (NCATS).
ALDH1A1 block: inhibitors of human aldehyde dehydrogenase 1A1. Potency, µM (doses to about 75.3 µM), for the others: top-dose activity, negative = inhibition, hits mostly inhibitors. Purified ALDH1A1, NADH fluorescence, propionaldehyde substrate. hit rate 7.3% among 220,000;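 note: plate controls were no enzyme wells and a reference inhibitor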
Target sequence (P00352 whole entry, looked up): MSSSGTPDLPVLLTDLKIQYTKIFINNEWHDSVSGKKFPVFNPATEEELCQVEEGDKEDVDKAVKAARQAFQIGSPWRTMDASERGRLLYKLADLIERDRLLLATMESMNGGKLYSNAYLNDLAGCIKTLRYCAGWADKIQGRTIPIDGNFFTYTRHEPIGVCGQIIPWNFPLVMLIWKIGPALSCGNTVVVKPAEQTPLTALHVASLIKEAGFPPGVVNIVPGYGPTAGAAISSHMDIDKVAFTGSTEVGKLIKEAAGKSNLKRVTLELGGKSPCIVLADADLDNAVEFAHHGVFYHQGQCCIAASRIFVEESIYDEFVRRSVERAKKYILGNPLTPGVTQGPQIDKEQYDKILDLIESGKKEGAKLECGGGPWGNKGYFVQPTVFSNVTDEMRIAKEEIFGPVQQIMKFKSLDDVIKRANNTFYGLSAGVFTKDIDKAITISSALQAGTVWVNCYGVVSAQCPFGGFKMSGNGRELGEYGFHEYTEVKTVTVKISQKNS
IMPase Li cell: IMPase inhibition in cells with lithium potentiation; CHO-M1 cells, IP1 TR-FRET (IP-One), carbachol + lithium; Potency, µM (doses to about 59.4 µM), without a hit: at the top dose activity, negative = IMPase inhibition, actives largely listed as inhibitors; hit rate 0.35% among 210,000; active = well fitted curve in the direction sought with a large enough effect; inconclusive = small, poorly fitted or top-dose-only effect, or another doubt; inactive = no such curve, though single readings can be large; an effect the other way counts as inactive or inconclusive;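 note: IP1 builds up when IMPase is blocked and the TR-FRET signal falls; plate controls were basal vehicle for no effect and high inhibitor control for full effect; nearly all actives have a fitted effect of over 50% in size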
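Lithium-sensitised IP1 accumulation assay; M1-expressing CHO cells treated 30 min at 37C with compound. Competitive antibody detection by time-resolved FRET followed a 10 min room-temperature lysis step.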
Lamin A splicing: changes lamin A minigene splicing in HeLa cells; Potency, µM (highest dose often 46.1 µM), for the others: at the top dose ratio change, negative = inhibition, usual class: inhibitors; hit rate 0.01% among 200,000; HeLa LMNA splicing GFP/RFP minigene ratio, 48 h; AID 1487; active = well fitted inhibition curve with a large enough effect in the signal ratio, with a control signal flat, not every such curve was filed as active; inconclusive = small, poorly fitted or top-dose-only effect, or effect the other way, or a change in a side signal; the % refers to the signal ratio
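Read-out is the ratio of GFP to DsRed2 object intensity, acquired by 488 nm laser-scanning cytometry on HeLa lamin A-EGFP minigene reporter cells. Compound incubation 48 hrs at 37 °C in Opti-MEM with 2% FBS; DMSO 0.5% final.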
KinaseGlo FLuc: counter-screen: inhibitors of Kinase-Glo firefly luciferase | Kinase-Glo luciferase, ATP luminescence, 8 min | Potency, µM (doses to about 38.3 µM), for inactives: top-dose activity change, negative = inhibition, actives largely listed as inhibitors | hit rate 0.28% among 200,000; active = well fitted curve in the direction sought with a large enough effect; inconclusive = small, poorly fitted or top-dose-only effect, or another doubt; inactive = no such curve, though single readings can be large; an effect the other way counts as inactive or inconclusive; note: nearly all actives have a fitted effect of over 60% in size
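Substrate mix (final 50 mM imidazole pH 7.2, 50 mM KCl, 7 mM MgCl2, 10 uM ATP, 0.01% Tween 20, 0.05% BSA) plus pin-tool compound, then Kinase-Glo detection mix; 8 min ambient, luminescence read.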
HPGD inh: HPGD (human) dehydrogenase inhibition | hit rate 4.3% among 150,000 | Potency, µM, for the others: at the top dose activity change, negative = inhibition, hits mostly inhibitors | purified HPGD, NADH fluorescence kinetic, PGE2 substrate
Target sequence (P15428 whole entry, looked up): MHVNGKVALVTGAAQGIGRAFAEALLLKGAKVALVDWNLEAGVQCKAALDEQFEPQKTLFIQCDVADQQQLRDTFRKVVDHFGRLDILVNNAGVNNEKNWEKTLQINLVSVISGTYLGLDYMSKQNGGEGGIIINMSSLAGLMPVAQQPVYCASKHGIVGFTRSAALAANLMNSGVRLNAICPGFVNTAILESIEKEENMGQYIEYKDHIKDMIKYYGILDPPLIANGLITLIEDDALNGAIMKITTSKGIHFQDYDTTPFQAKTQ
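NADH formation kinetics: reaction with 30 uM PGE2 and 1 mM NAD+ (final), 20 nM enzyme, Tris-HCl pH 8 with Tween 20, after 15 min compound preincubation at room temperature. Fluorescence change, last versus first of five reads.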
* = called active by the depositor; ? = inconclusive; nt = no result shown; ! = not active in a repeat; [ ] = another dose, or the depositor's remark. An excerpt weighted towards active compounds, which were near 9% of everything screened. Unless noted, calls come from the whole dose curve; as a rule, active = well fitted inhibition curve with a large enough effect (not every such curve was filed as active); inconclusive = small, poorly fitted or top-dose-only effect, or another doubt; inactive = no such curve, though single readings can be large or run the other way. Unless noted, % is set by controls: 0 for no effect and ±100 for the full control effect; potency is the fitted concentration of half-maximal effect.

SMILES	ALDH1A1 block	IMPase Li cell	Lamin A splicing	KinaseGlo FLuc	HPGD inh
CCCCC(=O)Nc1nc(C)c(-c2csc(Nc3cc(OC)ccc3OC)n2)s1	1.9%	24.2%[38.3 µM]	?	0.9%	-25.6%
O=C(NC(=S)Nc1ccccc1)c1cc(-c2ccccc2)nc2ccccc12	1.26µM*	?	-30.8%	-4.7%	20µM*
CCc1n[nH]c(=S)n1/N=C/c1cc(Br)c(OC)cc1OC	10.7%	-0.1%	?	1.3%	7.94µM*
O=C(COc1ccccc1)NCCSc1ccccc1	-4.0%	3.5%[38.3 µM]	-5.0%	-2.1%	-19.8%
Cc1cc(C2=NNC(=NC3CC3)SC2)c(C)n1-c1c(C)n(C)n(-c2ccccc2)c1=O	25.1µM*	17.1%	-4.0%	2.0%	-18.6%
O=C(Cn1ncc(Cl)c(Cl)c1=O)N1CCc2ccccc21	10µM*	?	nt	-2.7%	nt
CN1CCN(C(=O)c2ccc3c(c2)OCCO3)CC1	2.6%	1.1%	-3.3%	0.0%	15.8µM*
COc1ccc(S(=O)(=O)N2CCCCC2)cc1NC(=O)c1ccc([N+](=O)[O-])o1	3.16µM*	8.8%	?	4.4%	nt
CC(C)C(=O)N[C@H]1CCCN1C(=O)/C=C\c1ccccc1	-1.3%[13.5 µM]	nt	nt	nt	nt
Oc1cccc(C(=S)N2CCN(Cc3ccccc3)CC2)c1	11.2µM*	-0.3%	-2.8%	4.1%	14.1µM*
CCc1cccc(CC)c1NC(=O)COC(=O)c1cccc(S(=O)(=O)N2CCc3ccccc3C2)c1	-1.0%	10.6%	0.3%	-0.9%	-3.7%
Cc1c(N=C2NN=C(c3ccc(Cl)cc3)CS2)c(=O)n(-c2ccccc2)n1C	17.8µM*	4.2%	10.1%[46 µM]	2.9%	nt
Cc1ccc(-c2csc(N(C)C(=O)c3c(C)nn(-c4ccccc4)c3Cl)n2)cc1	-9.0%	28.6%[38.3 µM]	-18.0%	3.5%	-17.5%
COC(=O)c1ccc(C(=O)NC(=S)Nc2nc3c(s2)CC(C)CC3)cc1 (stereo not given)	?	-3.4%	-17.8%	-3.8%	-13.3%
COc1ccc2c(c1)C(c1ccccc1C)CC(=O)O2 (stereo not given)	31.6µM*	18.5%	nt	-10.7%[39.9 µM]	?
CC(/C=N/n1c(-c2ccc(Cl)cc2)n[nH]c1=S)=C\c1ccco1	28.2µM*	nt	?	nt	nt
C[C@H]1COC(=O)[C@H]2CCCN2C(=O)[C@@H](C)COC(=O)[C@H]2CCCN2C1=O	-8.0%[13.5 µM]	nt	nt	nt	nt
COc1cc(S(=O)(=O)Nc2ccccc2)ccc1N=Cc1c(C)[nH]n(-c2ccc(C)cc2)c1=O	-3.4%	-4.7%	-23.2%	-14.5%	-19.3%
O=C(CSc1nc2nc(-c3cccs3)cc(C(F)(F)F)c2c(=O)[nH]1)NCc1ccco1	?	8.91µM*	?	-0.2%	?
COc1ccc(OCC(O)CNC(=O)Nc2ccccc2)cc1 (stereo not given)	-3.8%	nt	nt	nt	nt
CC(C)CNC(=S)NC(=O)c1ccc(Cl)cc1Cl	22.4µM*	nt	-15.6%	nt	nt
CN(C)C(=O)CSc1nnc2sc3ccccc3n12	-6.5%	4.1%[38.3 µM]	-0.4%	-0.4%	-10.9%
c1coc(-c2nc3c([nH]2)CCc2nonc2-3)c1	2.82µM*	35.7%[38.3 µM]	1.8%	-7.2%	?
CC1CCCC(C)N1C(=O)CSc1nnnn1Cc1ccccc1 (stereo not given)	-10.0%	-3.5%[38.3 µM]	6.0%	-0.1%	-4.9%
Cc1ccc(NC2=C(NCCO)C(=O)c3ccccc3C2=O)cc1	22.4µM*	26.6%	?	-6.2%	-2.5%
SMILES	ALDH1A1 block	IMPase Li cell	Lamin A splicing	KinaseGlo FLuc	HPGD inh
N#Cc1nc(-c2cccs2)oc1N1CCOCC1	?	11.2µM*	-17.1%	6.4%	?
COc1cc(CN(C2CCCCC2C)S(=O)(=O)c2ccc(S(=O)(=O)NC3CC3)cc2)cc(OC)c1OC (stereo not given)	-3.9%	19.6%	-12.3%	-1.4%	-16.8%
CCOc1cc2c3c(c1)C(C)CC(C)(C)N3C(=O)C2=O (stereo not given)	0.398µM*	11.7%[38.3 µM]	-1.8%	-3.8%	-10.0%
NCCC(=O)NCCc1cnc[nH]1	5.1%	6.6%	?	-3.0%	-9.4%
CCc1ccc(Nc2nnc(SCc3cc(=O)n4ccsc4n3)s2)cc1	?	18.3%[38.3 µM]	?	-4.2%	20µM*
COc1ccc(OC)c(CNC(=O)CN2N=C(c3ccc(Cl)cc3)CCC2=O)c1	nt	nt	-6.2%[46 µM]	nt	nt
COc1ccc(OCc2nn3c(-c4ccco4)nnc3s2)cc1	31.6µM*	nt	-16.4%	nt	nt
c1cncc(-c2nc3cc4ccccc4cc3[nH]2)c1	?	-28.4%[38.3 µM]	11.2%	?	?
O=C(CCCC(=O)NCc1ccc(F)cc1)NCc1ccc(F)cc1	3.6%	1.0%	?	6.7%	nt
CCN(CC)S(=O)(=O)c1nnc(NC(=O)COc2ccc(C)cc2)s1	nt	nt	25.8%[46 µM]	nt	nt
O=C(/C=C/c1ccccc1)NC(NC(=S)Nc1ccc(Cl)cc1)C(Cl)(Cl)Cl (stereo not given)	2.1%	15.3%[38.3 µM]	?	7.5%	-12.1%
Cc1cnc(CNc2cc(-c3ccoc3)ncn2)cn1	?	13.4%	1.4%	-4.3%	-19.1%
CCOC(=O)c1c(C)oc2nc(C)nc(NCCc3ccc(S(N)(=O)=O)cc3)c12	nt	nt	-7.1%[46 µM]	nt	nt
Nc1nc(N2CCN(c3ccc(F)cc3)CC2)n[nH]1	18.6%	0.0%	-0.1%[46 µM]	-2.1%	nt
COc1ccc(/C=C/C(=O)c2ccc(O)cc2O)cc1OC	?	30.9%	nt	-3.5%	14.1µM*
O=C(N/C=C/n1cnc2cc(C(F)(F)F)ccc21)c1ccccc1	1.8%	0.1%	1.6%[46 µM]	1.4%	nt
COc1ccc(C(c2nnnn2Cc2ccccc2)N2CCN(C(=O)c3ccco3)CC2)cc1 (stereo not given)	28.2µM*	-2.3%[38.3 µM]	2.4%	8.3%	0.9%
CC[C@H](Cc1c(I)cc(I)c(N)c1I)C(=O)O	-4.5%[20.9 µM]	1.7%	?	1.8%[17.1 µM]	-6.7%
O=c1[nH]c(=O)n(CCO)c2nnn(Cc3ccccc3)c12	-8.7%	-2.4%[38.3 µM]	-9.6%	-2.9%	28.2µM*
O=C(COC(=O)c1cncc(Br)c1)NCc1ccc2c(c1)OCO2	?	8.5%	3.3%[46 µM]	0.1%	nt
CCOC(=O)C1=C(O)/C(=C\c2cccs2)N=C1C	-2.6%	26.0%	-1.9%	-1.8%	-8.6%
Nc1cc(N2CCCCC2)c([N+](=O)[O-])cc1Cl	3.55µM*	-18.9%	-1.0%	0.7%	-23.1%
CCOC(=O)CCCN	-7.0%[13.5 µM]	-13.6%	nt	-2.3%[7.66 µM]	-4.1%
CN1CCN(C(=O)c2ccc3c(=O)n(Cc4ccco4)c(=S)[nH]c3c2)CC1	?	46.6%[38.3 µM]	8.1%	1.0%	-13.5%
Cc1ccc(CS(=O)(=O)c2ncn[nH]2)cc1	12.6%	-0.2%	11.1%[46 µM]	0.8%	nt
